The values that follow come from PubChem BioAssay (Tox21).

Test [1] can be described thus: qHTS assay for small molecule agonists of the p53 signaling pathway (AID 651631; calls by dose curve; further: nearly all actives have a fitted effect of over 15% in size; further: potency means the concentration at half of the fitted maximal effect). A digest of the protocol: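 Readout was fluorescence from the LiveBLAzer FRET substrate, applied for 2 h at room temperature after 16 h compound exposure at 37 °C. Cells were the p53RE-bla HCT-116 line, with beta-lactamase driven by p53 response elements.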
Test [2] can be described thus: qHTS assay for small molecules that induce genotoxicity in human embryonic kidney cells expressing luciferase-tagged ATAD5 (AID 651632). Further: nearly all actives have a fitted effect of over 15% in size. Further: potency means the concentration at half of the fitted maximal effect. The method, boiled down:
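DMSO vehicle served as the control. HEK293T reporter cells, 16 hr at 37C, then 30 min Amplite at room temperature; ATAD5 induction is measured as luciferase activity.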
On the technique in general: Quantitative high-throughput screening tests each substance at several concentrations.

Test [3] in a line: qHTS assay for small molecule agonists of the p53 signaling pathway - cell viability (AID 651633; calls by dose curve; further: nearly all actives have a fitted effect of over 30% in size; further: potency means the concentration at half of the fitted maximal effect). A digest of the protocol: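 p53RE-bla cells were treated with compound for 16 hours at 37 C. Cytotoxicity was then measured as CellTiter-Glo luminescence after 30 min at room temperature.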
Test [4] in a line: qHTS assay for small molecule disruptors of the mitochondrial membrane potential - cell viability (AID 720634; calls by dose curve; further: nearly all actives have a fitted effect of over 20% in size; further: potency means the concentration at half of the fitted maximal effect). The method, boiled down:
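Viability of HepG2 cells is scored from ATP content by luminescence; cells are exposed to compound for 1 hr at 37 C and 5% CO2, then dosed with m-MPI dye before the CellTiter-Glo reagent.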

Test [5] in a line: qHTS assay for small molecule disruptors of the mitochondrial membrane potential (AID 720635). Further: potency means the concentration at half of the fitted maximal effect. The method, boiled down:
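HepG2 cells exposed to compound 1 hr at 37C, then Mito-MPS dye 30 min. Ratio read of aggregate (540/590 nm) versus monomer (490/535 nm) fluorescence.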

Test [6] can be described thus: qHTS assay to test for compound auto fluorescence at 590 nm (red) in HepG2 cells (AID 720674). The method, boiled down:
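Fluorescence at 590 nm emission following 540 nm excitation was recorded from HepG2 wells one hour after compound transfer, with DMSO-only wells as vehicle and Rose Bengal sodium equivalency as the scale.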

Test [7] can be described thus: qHTS assay to test for compound auto fluorescence at 535 nm (green) in HepG2 cells (AID 720675).
Test [8] is described as follows: qHTS assay to test for compound auto fluorescence at 460 nm (blue) in HEK293 cells (AID 720678). Further: potency means the concentration at half of the fitted maximal effect. A digest of the protocol:
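Measured: blue fluorescence (Ex 405/Em 460 nm) of compound-treated HEK293 cells, incubated overnight at 37C with 5% CO2 and scaled to triamterene equivalents.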

Test [9] is described as follows: qHTS assay to test for compound auto fluorescence at 590 nm (red) in HEK293 cells (AID 720679). A digest of the protocol: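 Using HEK293 cells at 2,000 per well, the screen added 23 nL of each compound after cell attachment and incubated overnight (37C, 5% CO2). The plate reader then captured red-label fluorescence, Ex/Em 540/590nm.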
Test [10] is described as follows: qHTS assay for small molecules that induce genotoxicity in human embryonic kidney cells expressing luciferase-tagged ATAD5 - cell viability (AID 651634; calls by dose curve; further: nearly all actives have a fitted effect of over 25% in size; further: potency means the concentration at half of the fitted maximal effect). A digest of the protocol: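 Here HEK293T cells with the ATAD5 luciferase reporter are incubated with test compounds for 15.5 hr, and cytotoxicity is then gauged by measuring protease activity in live cells using fluorescence.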

Molecules are shown by their SMILES. Where “and” joins values, the source holds several entries; their conditions need not be identical. Equal entries are not always repeated. Results filed as inconclusive are left out. A structure can be active in one record and inactive in another. Calls of active or inactive are those of the source. Unless noted, the call rests on the fitted dose curve; in most records, active means well fitted curve in the direction sought with a large enough effect in the repeat runs; inconclusive means weak or mixed curves; inactive means no such curve, though single readings can be large; an effect the other way counts as inactive or inconclusive.
On the % scale 0 is the no-effect control and ±100 the full control effect; tags describe the fitted curve by direction and shape or compound fluorescence and quenching.

For `CC(C)=CCOc1ccc(/C=C/C(=O)c2ccc(OCC=C(C)C)cc2OCC(=O)O)cc1`, the results for the Potency in test [1], in test [3] and in test [5] were 13.3 µM (active), 10.6 µM (active) and 23.7 µM (active), respectively. In addition, the Potency result in test [2], in [4], in [6], in test [7], in [8] and in test [9] was “inactive” in each case.
Take `Cc1nc(-c2ccc3c(c2)CCN(CCC2CCC(NC(=O)/C=C/c4ccc(F)cc4)CC2)CC3)no1` (stereo not drawn): the Potency is 27.4 µM (active) in test [1] and 19.4 µM (active) in test [2]. In addition, the Potency result in test [3], in test [4], in test [5], in test [6], in test [7] and in [8] was “inactive” each time. For the same compound, the Potency entry in test [9] was “inactive”.
Regarding `CCOc1ccc2nc3cc(N)ccc3c(N)c2c1`, the results for the Potency in [1] and in [5] were 11.9 µM (active) and 2.66 µM (active), respectively. Also, the Potency result in [2], in test [10], in test [4], in test [6], in test [7] and in test [9] was “inactive” throughout.
Turning to `O=C(Nc1cccc(C(F)(F)F)c1)c1cc(Br)cc(Br)c1O`, the Potency is 5.31 µM (active) and 1.72 µM (active) in test [1]; 473 nM (active) and 686 nM (active) in [3]; 13.3 µM (active) in test [10]; 335 nM (active) and 109 nM (active) in [5]. Besides, the Potency entry in test [2], in test [6], in test [7], in test [8] and in test [9] was “inactive” in each case.
In the case of `Cc1cc2c(cc1C(F)(F)F)N(C(=O)Nc1ccc(Oc3cccnc3C)nc1)CC2`, the Potency result in [1], in test [2], in [3], in [6], in test [7] and in test [8] was “inactive” throughout. The Potency result in test [9] is “inactive”. The Potency in test [5] is 12.4 µM (active).
For the compound `C/C=C(\C)C(=O)OCc1ccccc1`, the Potency entry in [1], in test [2], in test [3], in test [4], in [6] and in [7] was “inactive” in each case. Further, the Potency result in [8] and in test [9] was “inactive” in each case.
For `O=C1C=CC(=O)N1`, the Potency in [1] is 49.8 µM (active); in [4], 49.8 µM (active); in test [5], 28 µM (active). Moreover, the Potency entry in [2], in test [6], in [7], in [8] and in [9] was “inactive” throughout.
On to `CC[C@@]1(O)C(=O)OCc2c1cc1n(c2=O)Cc2cc3c(CN(C)C)c(O)ccc3nc2-1`, for which the values for the Potency in [1], in [3] and in test [8] were 0.237 µM (active), 8.41 µM (active) and 17.8 µM [fluorescent] (active), respectively. For the same compound, the Potency entry in test [2], in test [4], in test [6], in test [7] and in [9] was “inactive” throughout.
As to `COc1c(C)c2c(c(O)c1C/C=C(\C)CCC(=O)O)C(=O)OC2`, the Potency was 0.0717 µM (active) in [1] and 0.202 µM (active) in test [10]. Also, the Potency result in test [2] and in test [4] was “inactive” throughout. The fluorescence, relative to Rose Bengal in test [6] is 0.0782% [at 18.6 µM] (inactive). Besides, the fluorescence, % of fluorescein control in [7] is 0.0327% [at 18.6 µM] (inactive). Further, in test [8], the fluorescence, % of triamterene is -0.0265% [at 18.6 µM] (inactive). The fluorescence, % of fluorescent control in test [9] was 0.167% [at 18.6 µM] (inactive).
On to `O=C(O)c1cc(O)c2c(c1)C(=O)c1cccc(O)c1C2=O`, for which the Potency was 19.9 µM (active) in test [1] and 2.51 µM (active) in test [5]. For the same compound, the Potency result in test [2], in test [3], in [4], in test [6], in [7] and in test [8] was “inactive” in each case. In addition, the Potency result in [9] is “inactive”.
As to `Oc1c(Cl)cc(Cl)c2cccnc12`, the Potency was 2.37 µM (active) in test [1], 13.3 µM (active) in [2], 2.98 µM (active) in [3] and 10.6 µM (active) in [5]. Moreover, the Potency result in [4], in test [6], in [7], in [8] and in [9] was “inactive” throughout.
Take `Nc1c2ccccc2nc2ccccc12`: the Potency in test [1] is 3.35 µM (active) and 1.91 µM (active); in test [5] it was 11.9 µM (active) and 4.27 µM (active); in test [8], 11.2 µM [fluorescent] (active) and 31.6 µM [fluorescent] (active). In addition, the Potency result in test [2], in [3], in test [4], in [6], in [7] and in test [9] was “inactive” throughout.
As to `CCCCN1C(=O)[C@@H]([C@H](O)C2CCCCC2)NC(=O)C12CCN(Cc1ccc(Oc3ccc(C(=O)O)cc3)cc1)CC2`, the Potency in test [1] is 54.5 µM (active). In addition, the Potency result in test [2], in test [3], in test [4], in test [6], in [7] and in [8] was “inactive” each time. Further, in [9], the Potency result was “inactive”.
`CN1CCN(CCC(=O)N2c3ccccc3Sc3ccc(C(F)(F)F)cc32)CC1`: the Potency result in [1], in [2], in [3], in test [10], in test [4] and in test [6] was “inactive” in each case. The Potency entry in [7], in test [8] and in test [9] was “inactive” each time.
For `CC(=O)N1CCN(c2ccc(OC[C@H]3CO[C@](Cn4ccnc4)(c4ccc(Cl)cc4Cl)O3)cc2)CC1`, the Potency entry in test [1], in test [2], in test [4], in test [6], in test [7] and in test [8] was “inactive” throughout. Further, the Potency result in test [9] was “inactive”. Moreover, the Potency entry in [3] was “inactive and 61.1 µM (active)”; in [5], 4.86 µM (active).
Take `C=C(C)C(=O)OCC(O)COc1ccc(C(C)(C)c2ccc(OCC(O)COC(=O)C(=C)C)cc2)cc1` (stereo not drawn): the Potency in test [1] is 68.6 µM (active); in [3] it was 54.5 µM (active); in test [10] it was 21.7 µM (active); in test [5], 5.45 µM (active). The Potency result in [2], in test [6], in test [7], in test [8] and in test [9] was “inactive” in each case.
As to `CCN(CC)CCCC(C)Nc1c2ccc(Cl)cc2nc2ccc(OC)cc12` (stereo not drawn), the Potency was 5.96 µM (active) in test [1], 29.8 µM (active) in test [2] and 11.2 µM [fluorescent] (active) in [8]. In addition, the Potency result in [10], in test [6], in test [7] and in test [9] was “inactive” in each case.
With `CC(C)(C)c1ccc(C(=O)O)cc1`, the Potency entry in [1], in test [2], in test [3], in [6], in [7] and in test [8] was “inactive” throughout. The Potency entry in test [9] is “inactive”.
For the compound `O=c1c(-c2ccccc2)c1-c1ccccc1`, the Potency in [1] is 18.8 µM (active); in test [3] it was 13.3 µM (active); in [5] it was 23.7 µM (active). Moreover, the Potency result in test [2], in [4], in test [6], in test [7], in [8] and in test [9] was “inactive” throughout.
Consider `CC[C@H](c1ccc(O)cc1)[C@@H](CC)c1ccc(O)cc1`, for which the Potency in test [1] is 5.07 µM (active) and 13.7 µM (active); in test [3], “inactive and 54.5 µM (active)”; in [5], 8.04 µM (active) and 9.69 µM (active). Further, the Potency entry in [2], in test [10], in test [6], in test [7], in [8] and in test [9] was “inactive” throughout.
As to `CCOC(=O)/C=C(C)/C=C/C=C(C)/C=C/c1c(C)cc(OC)c(C)c1C`, the Potency in [1] is 21.1 µM (active). Further, the Potency entry in test [2], in test [3], in test [10], in [4], in test [6] and in [7] was “inactive” throughout. Also, the Potency entry in [8] and in test [9] was “inactive” each time.
